SKKanGAS inh: S. pyogenes SKKanGAS growth inhibitors in kanamycin, primary screen, streptokinase expression inhibitor project, SKKanGAS strain, BacTiter-Glo luminescence; actives 1.3% (n = 300,000); inhibition, % at 7.5 µM; AID 1662, 2009; 6 h;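 active means mean replicate score, as percent of positive control median, at least 50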;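 further: strain carries kanamycin resistance gene driven by streptokinase promoter and grows in 40 µg/ml kanamycin; loss of luminescence reflects streptokinase promoter inhibition or plain growth inhibition; 0% = median of DMSO wells and 100% = positive control at its reference dose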
Mdm2 MdmX PPI: inhibitors of human Mdm2-MdmX association, primary screen, cell-based, luminescence, split luciferase, SaOS-2, uHTS | Protein Mdm4 (Homo sapiens) + E3 ubiquitin-protein ligase Mdm2 (Homo sapiens), … | SaOS-2 split-luciferase Mdm2/MdmX complementation | inhibition, % at 8 µM | actives 3% (n = 330,000) | AID 485346, 2010;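 active means inhibition of at least 50% at 8 µM in the primary screen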
Target sequence (O15151 whole entry, looked up): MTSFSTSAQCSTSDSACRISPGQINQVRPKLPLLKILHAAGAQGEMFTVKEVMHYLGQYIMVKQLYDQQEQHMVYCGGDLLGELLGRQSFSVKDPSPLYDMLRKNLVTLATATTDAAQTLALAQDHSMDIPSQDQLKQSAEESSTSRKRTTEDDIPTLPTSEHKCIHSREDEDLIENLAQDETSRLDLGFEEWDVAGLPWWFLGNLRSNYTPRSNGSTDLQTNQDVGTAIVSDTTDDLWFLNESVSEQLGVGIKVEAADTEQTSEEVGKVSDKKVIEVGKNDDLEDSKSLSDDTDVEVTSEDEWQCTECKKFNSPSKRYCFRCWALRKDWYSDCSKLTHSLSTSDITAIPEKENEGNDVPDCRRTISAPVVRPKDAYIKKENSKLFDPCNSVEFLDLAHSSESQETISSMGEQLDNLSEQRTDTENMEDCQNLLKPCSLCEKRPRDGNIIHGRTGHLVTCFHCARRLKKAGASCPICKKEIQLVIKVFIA
Target sequence (Q00987 whole entry, looked up): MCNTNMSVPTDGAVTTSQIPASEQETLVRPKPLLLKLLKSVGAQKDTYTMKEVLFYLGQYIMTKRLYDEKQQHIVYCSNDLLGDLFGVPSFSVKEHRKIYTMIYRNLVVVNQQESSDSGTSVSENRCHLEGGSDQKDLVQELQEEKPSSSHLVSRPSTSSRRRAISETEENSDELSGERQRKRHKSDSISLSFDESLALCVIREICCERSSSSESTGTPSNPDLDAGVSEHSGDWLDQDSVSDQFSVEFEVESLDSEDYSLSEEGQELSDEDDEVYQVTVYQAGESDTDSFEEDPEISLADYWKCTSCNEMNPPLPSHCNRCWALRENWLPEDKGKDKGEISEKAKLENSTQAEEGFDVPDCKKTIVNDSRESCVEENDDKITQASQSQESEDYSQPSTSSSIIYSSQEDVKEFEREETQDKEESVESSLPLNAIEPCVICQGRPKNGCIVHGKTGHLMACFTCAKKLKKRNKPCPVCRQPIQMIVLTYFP
Calb FLC: C. albicans growth inhibition with fluconazole, primary screen, CaCi-2 strain, Alamar Blue fluorescence; C. albicans CaCi-2 (fluconazole-resistant clinical isolate) + fluconazole, 48 h; growth inhibition, % (concentration not given with the values); actives 0.57% (n = 300,000);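 active means growth inhibition above about 58% in most replicates, limit read from the data, passing the limit was not always enough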;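 further: all wells also contain fluconazole at 8 µg/ml as a sub-toxic cotreatment; 0% = median of DMSO wells and 100% = median of geldanamycin control wells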
Beta apoptosis: inhibitors of cytokine-induced beta cell apoptosis, primary screen, luminescence. INS-1E cytokine-induced death, ATP luminescence, 48 h; percent of positive-control rescue, neutral wells zero. protection from apoptosis, % (concentration not given with the values). actives 0.8% (n = 300,000);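 active means Every replicate reaches about 75%, or at least half do and their mean reaches it too, limit read from the data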;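 further: 0% = cytokine-treated negative control wells and 100% = positive control rescue; higher means more ATP so stronger rescue from cytokine killing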
CSC inhib: cancer stem cell viability inhibitors, primary screen, luminescence. cancer stem cell-like cells viability. inhibition, % at 7.5 µM. actives 1.1% (n = 300,000); in the data active means inhibition above about 75%; tested in HMLE shEcad cells
MPTP inh: mitochondrial permeability transition pore inhibitors, primary screen, biochemical, isolated mouse mitochondria, absorbance; inhibition, % at 10 µM; Ca2+ swelling absorbance, 30 min; actives 1.4% (n = 360,000);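 active means inhibition of 50% or more, scaled per plate between neutral and stimulator controls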;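 further: 0% = DMSO wells given calcium and 100% = 1 mM EGTA wells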
Mdm2 MdmX conf: Mdm2-MdmX complex disruptors, retested hits, confirmation, luminescence, single concentration; AID 489028, 2010; shares compounds with Mdm2 MdmX PPI; inhibition, % at 8 µM; Mdm2-MdmX binding, luminescent assay; actives 55% (n = 10,000); in the data active means inhibition above about 40%
FLuc counter: full-length luciferase signal inhibition, confirmation, counter-screen for Mdm2/MdmX interaction inhibitor project, cell-based, single concentration, SaOS-2; shares compounds with Mdm2 MdmX PPI; SaOS-2 full-length luciferase counterscreen, luminescence; inhibition, % at 8 µM; actives 77% (n = 6,200); AID 504607, 2011;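 active means mean inhibition at 8 µM reaching about 37%, which flags the compound as non-specific, limit read from the data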;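 further: p53-null SaOS-2 cells with luciferase driven by a doxycycline-inducible promoter; compound on cells about two nights before reading with doxycycline added after day one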
* hit, by the source's call; ? = inconclusive; nt = not tested or not shown. In the library only some 5.4% were active in any assay of this set; here they are far more common.

SMILES	SKKanGAS inh	Mdm2 MdmX PPI	Calb FLC	Beta apoptosis	CSC inhib	MPTP inh	Mdm2 MdmX conf	FLuc counter
O=C(NNC(=S)NC(=O)c1ccccc1[N+](=O)[O-])c1ccccc1[N+](=O)[O-]	-2	19	4	nt	nt	0	nt	nt
Cc1ccc(S(=O)(=O)N(CC(=O)NCCSCc2ccco2)c2ccc(F)cc2)cc1	3	-10	0	0	-5	nt	nt	nt
COc1ccc(N2CCN(c3ncccn3)CC2)cc1	1	-26	-1	-3	0	0	nt	nt
COc1ccc(Cn2cnc3c4cc(F)ccc4n(C)c3c2=O)cc1	-1	65*	20	-7	1	44	9	nt
CC1CCC(NC(=O)C(NC(=O)c2ccccc2)C(C)C)CC1 (configuration not stated)	-1	29	-35	-5	7	-1	nt	nt
CC(=O)OCC1=C(C(=O)O)N2C(=O)C(NC(=O)CC(C)c3ccccc3)C2SC1 (configuration not stated)	nt	1	nt	-7	nt	-1	nt	nt
S=C(NCc1ccncc1)Nc1ccccc1	5	11	-12	5	-17	-1	nt	nt
COC(=O)C1=C(C(=O)OC)[C@@H]2N(Cc3ccccc3)c3ccccc3[C@@]23C[C@@H](C(=O)OC)N(C(=O)c2cccs2)C3=N1	3	60*	1	-5	33	2	21	nt
COc1ccc(/C=C/C(=O)NC(=S)NNC(=O)c2cnccn2)cc1	80*	74*	3	76*	98*	-1	53*	53*
COC(=O)N/N=C\c1c(C)[nH]n(-c2ccccc2)c1=O	1	-31	17	-2	-6	-1	nt	nt
COc1ccc(-c2cc(C(=O)N3CCN(c4cccc(C)c4C)CC3)c3ccccc3n2)cc1OC	29	75*	-3	0	15	-1	18	nt
COc1ccc(C=C2SC(=S)NC2=O)cc1	nt	nt	nt	nt	nt	18	nt	nt
Cc1ccc(NC(=S)N(CCCN2CCCC2)Cc2cccn2Cc2ccc(Cl)cc2)cc1C	1	58*	-4	27	70	6	37	nt
CCOc1ccc(C(=O)O/N=C(\N)c2ccc([N+](=O)[O-])cc2)cc1OCC	-1	60*	-1	nt	nt	-1	52*	125*
COc1ccc2c(c1)O[C@@H](c1cccc(C(F)(F)F)c1)[C@H](O)C2=O	0	55*	-15	33	15	nt	60*	36*
O=C(Oc1ccccc1C(=O)Oc1ccccc1)c1cccnc1	3	52*	-11	4	-9	-1	4	nt
COc1ccc(Nc2nc(Nc3ccc(OC)cc3)nc(SC3=NCCS3)n2)cc1	35	74*	9	4	-19	-2	-8	nt
NS(=O)(=O)c1ccc(CCNC(=O)c2ccc(C#CC3(O)CCCCC3)cc2)cc1	-2	70*	31	5	48	3	68*	72*
Cc1ccc(S(=O)(=O)N2C(=O)/C(=C3\SC(=S)NC3=O)c3ccccc32)cc1	10	51*	0	5	40	nt	37	82*
COc1cccc(-c2ccc(C#N)c(OC(=O)c3c(Cl)cccc3Cl)n2)c1	-4	83*	1	-3	77*	3	36	nt
CCN(CCO)c1ccc(NC(=S)Nc2cccc(S(=O)(=O)N(C)C)c2)cc1	0	-22	-16	-8	-4	0	nt	nt
Cn1nc(-c2ccc(N3CCOCC3)c(NS(=O)(=O)c3ccc(Cl)cc3)c2)c2ccccc2c1=O	nt	67*	nt	6	47	2	36	38*
O=C(CSc1nnc(-c2ccc(O)cc2)n1-c1ccccc1)CC(=O)Nc1ccccc1	29	-14	11	4	9	0	nt	nt
O=C(NCC1CCCN(Cc2ccc3nonc3c2)C1)c1ccc(F)cc1 (configuration not stated)	13	12	-25	-3	-10	-1	nt	nt
Cc1ccccc1NC(=O)Cn1nc(C)n2cccc2c1=O	-2	8	-2	nt	-14	-1	nt	nt
SMILES	SKKanGAS inh	Mdm2 MdmX PPI	Calb FLC	Beta apoptosis	CSC inhib	MPTP inh	Mdm2 MdmX conf	FLuc counter
O=C(N/N=C/c1cc([N+](=O)[O-])cc([N+](=O)[O-])c1O)/C(=C\c1cccs1)NC(=O)c1ccccc1	15	8	2	-8	4	22	nt	nt
CCS(=O)(=O)N1Cc2ccccc2CC1C(=O)NCCc1c[nH]c2ccccc12 (configuration not stated)	3	0	2	7	-1	0	nt	nt
c1ccc2c(c1)CCN(c1nc3cc4c(cc3s1)OCCO4)C2	18	81*	-6	14	nt	0	77*	93*
COc1ccc(N(C(=O)Cc2cccs2)C(C(=O)NC2CCCC2)c2ccncc2)cc1OC (configuration not stated)	-1	17	-1	-1	-7	1	nt	nt
COCCn1c(=N)c(C(=O)NCCc2ccc(OC)cc2)cc2c(=O)n3cccc(C)c3nc21	8	39	10	5	-1	-7	nt	nt
COc1ccc(S(=O)(=O)Nc2c(C(=O)O)[nH]c3ccc(OC)cc23)cc1	5	-24	nt	-3	-10	-1	nt	nt
CCCCCC1=NN2C(=O)CC(=O)N=C2S1	13	3	-7	-2	-4	0	nt	nt
COc1cccc(Cn2c(-c3nonc3N)nc3ccccc32)c1	-2	54*	-4	30	54	1	56*	70*
Cc1cc(Oc2ccccc2)nc(SCC(=O)Nc2ccccc2)n1	1	8	1	-2	3	10	nt	nt
O=C(N/N=C(\c1ccccc1)c1ccccn1)c1cccc([N+](=O)[O-])c1	?	79*	113*	102*	-9	-1	66*	20
O=C(CSc1nnc2c3ccccc3c3ccccc3c2n1)Nc1ccccc1F	9	76*	-4	-5	14	-1	-3	nt
CN1CCN(C2Cc3ccc(F)cc3Sc3cc(F)c(Cl)cc32)CC1 (configuration not stated)	97*	65*	42	nt	101*	-8	41*	57*
Cc1ccccc1C(=O)Oc1ccc(-c2csnn2)cc1	3	-5	1	3	-7	2	nt	nt
O=S(=O)(NCC(c1ccco1)N1CCc2ccccc2C1)c1ccc(F)cc1 (configuration not stated)	3	15	-8	-1	18	0	nt	nt
O=C(CSCC(=O)NN=Cc1ccccc1)NN=Cc1ccccc1	nt	nt	nt	nt	nt	0	nt	nt
O=C(CN1CCCCC1)Nc1ccc(NC(=O)c2ccc(Cl)cc2)cc1Cl	1	57*	?	21	39	6	14	nt
CCn1c2ccccc2c2cc(NC(=O)COc3ccc(OC)cc3)ccc21	-2	6	3	4	-2	0	nt	nt
CCc1ccc(/C=C2\SC(=S)N(CCCC(=O)Nc3ccccn3)C2=O)cc1	5	85*	-3	-7	6	-4	73*	53*

Source: PubChem BioAssay (several laboratories)
